# Assay results: the supplement of paper PMC6411743
# ± gives the standard deviation of the averaged measurements. The full data set covers some 5,400 targets. This sample favours those with the largest changes.
# Compound: Nc1nc2c(ncn2[C@@H]2O[C@H](COP(=O)(O)OP(=O)(O)OP(=O)(O)O)[C@@H](O)[C@H]2O)c(=O)[nH]1 [guanosine triphosphate]
# Assay: NP40-soluble protein abundance relative to vehicle (solubility fold change) (ratio); higher = more soluble protein in presence of GTP
# Summary of the method: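 Jurkat crude lysate prepared with a Dounce homogeniser was treated at eight concentrations spanning 0.1 to 10 mM, 10 min at room temperature then 3 min at 37 °C. Solubilisation with 0.8% NP40 and benzonase and ultracentrifugation preceded TMT labelling of the supernatant for LC-MS/MS. Fold change against the detergent-processed vehicle was determined per replicate from vsn-normalised intensities, across three independent experiments.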
# UniProt O94906, sequence (O94906 whole entry): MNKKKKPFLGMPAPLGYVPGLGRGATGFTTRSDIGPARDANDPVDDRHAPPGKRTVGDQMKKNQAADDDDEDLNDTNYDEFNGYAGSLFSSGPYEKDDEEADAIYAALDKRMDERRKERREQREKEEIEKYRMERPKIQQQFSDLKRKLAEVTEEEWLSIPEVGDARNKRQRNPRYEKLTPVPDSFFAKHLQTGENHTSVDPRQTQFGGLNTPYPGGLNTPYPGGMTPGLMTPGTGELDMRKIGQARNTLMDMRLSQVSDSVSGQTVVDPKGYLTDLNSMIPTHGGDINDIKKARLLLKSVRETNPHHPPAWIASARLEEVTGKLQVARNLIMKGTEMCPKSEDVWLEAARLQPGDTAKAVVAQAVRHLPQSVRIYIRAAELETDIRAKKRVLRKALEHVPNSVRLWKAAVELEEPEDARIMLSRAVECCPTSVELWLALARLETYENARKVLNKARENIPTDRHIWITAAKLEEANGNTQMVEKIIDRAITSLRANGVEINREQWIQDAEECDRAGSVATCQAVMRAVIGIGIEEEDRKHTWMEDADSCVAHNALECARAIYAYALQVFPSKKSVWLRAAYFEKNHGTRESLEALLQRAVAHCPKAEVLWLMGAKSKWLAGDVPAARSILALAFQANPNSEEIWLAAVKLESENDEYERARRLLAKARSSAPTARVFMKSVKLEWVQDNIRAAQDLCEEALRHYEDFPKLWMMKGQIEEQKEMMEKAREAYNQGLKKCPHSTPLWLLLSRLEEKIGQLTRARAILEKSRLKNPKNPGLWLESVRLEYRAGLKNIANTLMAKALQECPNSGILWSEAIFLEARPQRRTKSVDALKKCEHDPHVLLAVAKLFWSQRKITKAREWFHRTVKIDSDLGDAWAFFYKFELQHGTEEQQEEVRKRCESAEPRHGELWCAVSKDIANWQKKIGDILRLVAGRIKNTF
# UniProt O15260, sequence (O15260 whole entry, one chain of several): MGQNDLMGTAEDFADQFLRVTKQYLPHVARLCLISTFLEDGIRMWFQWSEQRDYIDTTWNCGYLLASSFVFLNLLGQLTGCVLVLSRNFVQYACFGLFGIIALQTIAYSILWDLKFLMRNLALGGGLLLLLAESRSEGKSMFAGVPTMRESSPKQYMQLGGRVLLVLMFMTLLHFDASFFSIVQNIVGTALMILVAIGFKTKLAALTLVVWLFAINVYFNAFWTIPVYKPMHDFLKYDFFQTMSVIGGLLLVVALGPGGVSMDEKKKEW
# UniProt P16949, sequence (P16949 whole entry): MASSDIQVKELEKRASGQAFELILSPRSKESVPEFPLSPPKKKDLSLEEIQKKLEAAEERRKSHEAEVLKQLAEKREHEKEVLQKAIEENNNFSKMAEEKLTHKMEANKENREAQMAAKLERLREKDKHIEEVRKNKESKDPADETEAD
# UniProt O00567, sequence (O00567 whole entry): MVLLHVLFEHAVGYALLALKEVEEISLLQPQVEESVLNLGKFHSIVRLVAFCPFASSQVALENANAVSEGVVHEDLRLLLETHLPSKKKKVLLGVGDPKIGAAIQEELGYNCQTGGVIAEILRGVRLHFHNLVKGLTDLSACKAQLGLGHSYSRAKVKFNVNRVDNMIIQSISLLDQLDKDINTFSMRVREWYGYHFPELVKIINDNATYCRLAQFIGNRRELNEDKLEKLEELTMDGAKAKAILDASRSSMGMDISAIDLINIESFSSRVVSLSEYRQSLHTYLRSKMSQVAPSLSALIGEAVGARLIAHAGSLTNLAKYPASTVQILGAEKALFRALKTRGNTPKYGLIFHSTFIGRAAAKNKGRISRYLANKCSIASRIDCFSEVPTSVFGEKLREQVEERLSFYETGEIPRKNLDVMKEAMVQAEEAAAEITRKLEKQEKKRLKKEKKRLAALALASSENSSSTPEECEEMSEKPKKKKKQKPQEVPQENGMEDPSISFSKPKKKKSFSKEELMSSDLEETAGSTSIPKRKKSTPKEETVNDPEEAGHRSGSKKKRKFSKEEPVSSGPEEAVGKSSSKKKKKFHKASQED
# UniProt P36915, sequence (P36915 whole entry): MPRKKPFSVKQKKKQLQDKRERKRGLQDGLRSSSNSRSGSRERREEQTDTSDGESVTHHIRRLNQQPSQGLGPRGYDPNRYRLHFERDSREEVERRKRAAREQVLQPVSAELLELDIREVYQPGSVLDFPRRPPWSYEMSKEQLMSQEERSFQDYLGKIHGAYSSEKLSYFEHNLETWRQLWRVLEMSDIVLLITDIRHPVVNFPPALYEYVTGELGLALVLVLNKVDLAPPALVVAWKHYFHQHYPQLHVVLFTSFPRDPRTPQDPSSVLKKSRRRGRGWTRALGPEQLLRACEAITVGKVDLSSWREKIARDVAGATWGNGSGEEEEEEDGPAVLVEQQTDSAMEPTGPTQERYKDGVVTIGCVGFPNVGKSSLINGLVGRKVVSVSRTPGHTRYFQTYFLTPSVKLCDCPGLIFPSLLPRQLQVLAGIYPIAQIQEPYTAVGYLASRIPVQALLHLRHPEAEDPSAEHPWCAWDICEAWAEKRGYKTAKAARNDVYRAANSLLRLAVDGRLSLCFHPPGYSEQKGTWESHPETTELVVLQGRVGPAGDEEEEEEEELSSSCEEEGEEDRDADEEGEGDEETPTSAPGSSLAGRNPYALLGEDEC
# UniProt O15111, sequence (O15111 whole entry): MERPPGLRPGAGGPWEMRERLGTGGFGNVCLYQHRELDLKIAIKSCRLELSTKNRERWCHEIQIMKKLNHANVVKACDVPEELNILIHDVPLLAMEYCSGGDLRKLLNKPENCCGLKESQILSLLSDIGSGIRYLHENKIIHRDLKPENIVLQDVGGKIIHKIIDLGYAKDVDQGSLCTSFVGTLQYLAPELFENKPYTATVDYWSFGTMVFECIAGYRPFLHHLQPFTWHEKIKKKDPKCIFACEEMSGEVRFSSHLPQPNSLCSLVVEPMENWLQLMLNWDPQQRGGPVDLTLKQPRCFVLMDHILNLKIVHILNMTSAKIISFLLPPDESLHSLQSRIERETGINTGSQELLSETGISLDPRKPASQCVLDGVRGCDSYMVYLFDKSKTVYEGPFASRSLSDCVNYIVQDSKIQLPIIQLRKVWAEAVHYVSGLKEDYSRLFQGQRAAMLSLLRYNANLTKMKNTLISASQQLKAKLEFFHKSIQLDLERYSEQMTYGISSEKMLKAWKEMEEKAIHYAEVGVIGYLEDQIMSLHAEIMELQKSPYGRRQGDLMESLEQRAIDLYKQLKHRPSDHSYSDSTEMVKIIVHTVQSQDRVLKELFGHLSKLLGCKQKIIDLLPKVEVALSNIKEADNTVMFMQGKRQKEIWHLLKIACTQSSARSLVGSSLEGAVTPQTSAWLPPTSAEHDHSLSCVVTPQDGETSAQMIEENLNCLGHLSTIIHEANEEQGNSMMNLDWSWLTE
# UniProt Q9HAH7, sequence (Q9HAH7 whole entry, one chain of several): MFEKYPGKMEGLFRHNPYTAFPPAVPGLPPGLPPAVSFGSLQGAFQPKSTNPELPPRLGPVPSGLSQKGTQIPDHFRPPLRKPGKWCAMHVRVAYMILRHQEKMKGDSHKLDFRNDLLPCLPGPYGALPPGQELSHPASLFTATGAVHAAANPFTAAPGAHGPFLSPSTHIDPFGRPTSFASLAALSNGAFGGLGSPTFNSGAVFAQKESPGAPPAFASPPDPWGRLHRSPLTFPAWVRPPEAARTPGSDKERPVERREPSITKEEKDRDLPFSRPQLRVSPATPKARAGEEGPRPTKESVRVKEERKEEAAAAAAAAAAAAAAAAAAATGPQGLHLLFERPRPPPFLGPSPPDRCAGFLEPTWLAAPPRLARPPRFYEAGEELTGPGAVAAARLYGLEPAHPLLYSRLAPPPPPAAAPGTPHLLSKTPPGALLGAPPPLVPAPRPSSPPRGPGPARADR
# UniProt O75143, sequence (O75143 whole entry): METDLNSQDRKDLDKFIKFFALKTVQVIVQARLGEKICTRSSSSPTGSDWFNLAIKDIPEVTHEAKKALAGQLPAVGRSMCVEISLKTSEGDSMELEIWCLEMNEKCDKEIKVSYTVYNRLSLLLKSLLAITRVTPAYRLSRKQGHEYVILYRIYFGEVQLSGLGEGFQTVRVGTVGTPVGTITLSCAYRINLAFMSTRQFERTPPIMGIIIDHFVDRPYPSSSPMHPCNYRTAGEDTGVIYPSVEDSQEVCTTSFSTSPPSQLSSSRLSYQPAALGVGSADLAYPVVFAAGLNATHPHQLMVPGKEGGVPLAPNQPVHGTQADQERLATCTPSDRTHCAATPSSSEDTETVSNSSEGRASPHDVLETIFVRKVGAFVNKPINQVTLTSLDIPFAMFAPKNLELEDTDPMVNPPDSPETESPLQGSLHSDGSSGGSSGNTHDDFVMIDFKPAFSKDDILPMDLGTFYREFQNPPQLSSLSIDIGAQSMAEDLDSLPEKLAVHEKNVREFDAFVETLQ
# UniProt O43167, sequence (O43167 whole entry): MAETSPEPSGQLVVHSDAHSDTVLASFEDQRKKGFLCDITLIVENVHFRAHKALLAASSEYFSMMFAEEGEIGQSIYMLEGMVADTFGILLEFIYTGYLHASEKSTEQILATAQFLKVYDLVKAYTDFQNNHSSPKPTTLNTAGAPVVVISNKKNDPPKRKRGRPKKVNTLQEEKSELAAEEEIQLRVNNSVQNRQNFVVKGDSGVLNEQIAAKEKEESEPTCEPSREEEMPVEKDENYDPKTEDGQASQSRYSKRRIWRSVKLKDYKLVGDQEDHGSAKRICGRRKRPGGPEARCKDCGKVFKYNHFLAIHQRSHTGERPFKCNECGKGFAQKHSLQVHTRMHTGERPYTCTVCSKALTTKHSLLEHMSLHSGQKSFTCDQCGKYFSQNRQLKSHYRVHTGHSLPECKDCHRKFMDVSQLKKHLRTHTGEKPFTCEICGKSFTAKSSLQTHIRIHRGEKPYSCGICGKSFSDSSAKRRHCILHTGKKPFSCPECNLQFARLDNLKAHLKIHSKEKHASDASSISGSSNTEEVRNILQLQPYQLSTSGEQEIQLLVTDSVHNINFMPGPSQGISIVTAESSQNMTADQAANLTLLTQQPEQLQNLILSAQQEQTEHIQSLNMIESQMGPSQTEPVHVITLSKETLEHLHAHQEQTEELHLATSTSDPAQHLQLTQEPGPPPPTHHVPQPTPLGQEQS
Target,NP40-soluble protein abundance (concentration: 0.1mM),NP40-soluble protein abundance (concentration: 0.5mM),NP40-soluble protein abundance (concentration: 1mM),NP40-soluble protein abundance (concentration: 2mM),NP40-soluble protein abundance (concentration: 4mM),NP40-soluble protein abundance (concentration: 6mM),NP40-soluble protein abundance (concentration: 8mM),NP40-soluble protein abundance (concentration: 10mM)
EEF2K (UniProt O00418),0.988 ± 0.074,1.01 ± 0.058,0.944 ± 0.02,0.954 ± 0.044,0.913 ± 0.028,0.951 ± 0.052,0.949 ± 0.068,0.941 ± 0.039
RBM34 (UniProt P42696),1.08 ± 0.0039,1.05 ± 0.034,1.14 ± 0.028,1.23 ± 0.065,1.41 ± 0.066,1.57 ± 0.12,1.68 ± 0.12,1.83 ± 0.066
UniProt O15260|O15260-2|Q5T8U5,1.13 ± 0.021,1.03 ± 0.05,1.05 ± 0.022,1.01 ± 0.07,1.04 ± 0.074,0.956 ± 0.055,1.03 ± 0.044,0.953 ± 0.03
J3QQJ5|Q9Y2L5 (UniProt Q9Y2L5),1.09 ± 0.062,1.1 ± 0.12,1.05 ± 0.091,1.03 ± 0.11,1 ± 0.14,0.989 ± 0.13,1.01 ± 0.12,0.981 ± 0.13
J3KNZ9 (UniProt Q9HAH7),1.01 ± 0.12,0.933 ± 0.095,0.978 ± 0.056,0.984 ± 0.061,0.971 ± 0.051,1.01 ± 0.05,1.02 ± 0.015,1.01 ± 0.061
UniProt O94906|O94906-2,1.06 ± 0.055,1.17 ± 0.086,1.26 ± 0.17,1.42 ± 0.27,1.66 ± 0.44,1.91 ± 0.46,2.23 ± 0.58,2.34 ± 0.6
H2AFX (UniProt P16104),0.94 ± 0.014,0.955 ± 0.036,1.07 ± 0.068,1.13 ± 0.075,1.2 ± 0.088,1.48 ± 0.16,1.44 ± 0.13,2.26 ± 0.46
TGFB1 (UniProt P01137),0.926 ± 0.072,1.02 ± 0.11,0.908 ± 0.091,0.961 ± 0.092,0.987 ± 0.055,0.958 ± 0.088,0.896 ± 0.11,0.968 ± 0.14
CDC34 (UniProt P49427),1.69 ± 0.2,1.07 ± 0.037,1.79 ± 0.077,1.15 ± 0.11,1.16 ± 0.092,1.12 ± 0.1,1.01 ± 0.078,1.06 ± 0.084
STMN1 (UniProt P16949),0.911 ± 0.0092,0.899 ± 0.048,0.994 ± 0.014,0.909 ± 0.042,0.85 ± 0.069,0.935 ± 0.1,0.971 ± 0.089,0.995 ± 0.041
ARPC1B (UniProt O15143),1 ± 0.045,1.04 ± 0.056,0.933 ± 0.034,0.942 ± 0.062,0.928 ± 0.056,0.948 ± 0.04,0.923 ± 0.017,0.887 ± 0.012
HMGN4 (UniProt O00479),1.08 ± 0.057,1.06 ± 0.12,1.02 ± 0.12,1.31 ± 0.04,1.83 ± 0.15,2.26 ± 0.16,1.51 ± 0.74,4.79 ± 0.19
UniProt O75143|O75143-2|O75143-5,0.993 ± 0.038,0.996 ± 0.042,1.01 ± 0.065,1.02 ± 0.081,0.967 ± 0.024,0.959 ± 0.088,0.937 ± 0.058,0.947 ± 0.041
UniProt P49588|P49588-2,0.95 ± 0.017,0.981 ± 0.025,0.928 ± 0.032,0.895 ± 0.034,0.876 ± 0.043,0.905 ± 0.041,0.877 ± 0.04,0.848 ± 0.052
UniProt O95644|O95644-10|O95644-11|O95644-2|O95644-3|O95644-4|O95644-5|O95644-6|O95644-8,1.01 ± 0.2,1.07 ± 0.094,1.25 ± 0.18,1.37 ± 0.17,1.31 ± 0.29,1.34 ± 0.19,1.17 ± 0.053,1.34 ± 0.3
UniProt O96028|O96028-3|O96028-5,1.04 ± 0.032,1.06 ± 0.049,1.19 ± 0.027,1.26 ± 0.027,1.44 ± 0.053,1.49 ± 0.047,1.59 ± 0.067,1.69 ± 0.062
GNL1 (UniProt P36915),1.05 ± 0.023,1.03 ± 0.019,0.972 ± 0.033,0.95 ± 0.015,0.9647 ± 0.0095,0.944 ± 0.02,0.959 ± 0.045,0.906 ± 0.061
UniProt O15111,1.03 ± 0.04,1.04 ± 0.07,0.963 ± 0.052,0.964 ± 0.081,0.961 ± 0.06,0.927 ± 0.061,0.891 ± 0.013,0.887 ± 0.024
ZBTB24 (UniProt O43167),1.09 ± 0.18,1.09 ± 0.2,1.02 ± 0.21,1.05 ± 0.2,1.06 ± 0.24,0.976 ± 0.11,1 ± 0.053,1.08 ± 0.14
UniProt O00567,1.05 ± 0.035,1.03 ± 0.046,1.1 ± 0.087,1.23 ± 0.075,1.55 ± 0.12,1.75 ± 0.12,2.06 ± 0.14,2.48 ± 0.13
UniProt P38159|P38159-2,1.02 ± 0.048,1.02 ± 0.027,1.18 ± 0.036,1.29 ± 0.043,1.47 ± 0.052,1.65 ± 0.1,1.8 ± 0.15,2.04 ± 0.32
UniProt P25705|P25705-2,0.981 ± 0.022,1.04 ± 0.057,0.998 ± 0.062,1.01 ± 0.087,0.986 ± 0.088,1.03 ± 0.11,1.01 ± 0.11,0.995 ± 0.098
IGFBP2 (UniProt P18065),0.9 ± 0.042,0.884 ± 0.053,0.983 ± 0.035,0.997 ± 0.043,0.995 ± 0.028,0.934 ± 0.062,1.02 ± 0.054,1.05 ± 0.087
PSMB4 (UniProt P28070),0.926 ± 0.12,1.01 ± 0.11,0.939 ± 0.11,1.04 ± 0.14,1.05 ± 0.21,1.03 ± 0.22,0.945 ± 0.14,0.976 ± 0.14
P0DN76|Q01081|Q01081-2 (UniProt Q01081+P0DN76),1.23 ± 0.074,1.61 ± 0.28,1.64 ± 0.32,1.67 ± 0.32,1.71 ± 0.36,1.78 ± 0.4,1.79 ± 0.45,1.76 ± 0.38
UniProt P04150|P04150-10|P04150-2|P04150-3|P04150-5|P04150-6|P04150-7|P04150-8|P04150-9|P04150-11|P04150-12|P04150-13,0.899 ± 0.13,0.946 ± 0.032,1.14 ± 0.072,1.07 ± 0.029,1.01 ± 0.043,0.999 ± 0.055,1.02 ± 0.046,1.05 ± 0.069
EEF1E1 (UniProt O43324),1.05 ± 0.28,0.987 ± 0.27,1.24 ± 0.41,1.43 ± 0.46,1.41 ± 0.44,1.39 ± 0.45,1.22 ± 0.39,1.31 ± 0.55
UniProt P23025|F2Z2T2,1.07 ± 0.044,1.08 ± 0.049,1.21 ± 0.054,1.02 ± 0.1,1.05 ± 0.074,1.08 ± 0.14,1.12 ± 0.028,1.08 ± 0.097
